Compounds without any hit were thinned out: in the full panel of roughly 79,000, 15% have a hit. Activity calls are given as the source filed them. Rule as the data show it: active = growth inhibition above about 70%; inactive = the rest.

A short description of the assay: NCI Yeast Anticancer Drug Screen. Data for the sgs1 mgt1 strain (AID 161).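 Also: 0% = growth of cultures given vehicle only.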 To be noted: S. cerevisiae sgs1 mgt1 strain, at 50.0 µM, active compounds read high. The protocol:
Growth inhibition of yeast strains with defined genetic alterations is measured as a screen for potential anti-cancer activity. Selected strains with alterations in DNA damage repair or cell cycle control were exposed to compounds and growth inhibition was measured relative to vehicle treated controls. The strain used in this assay is sgs1 mgt1
For the compound `CNC(=O)c1ccccc1N=NN(C)C`, the growth inhibition was 4.05% (inactive).
In the case of `CN1CC2=C(NC(=S)NC2c2ccccc2)/C(=C/c2ccccc2)C1` (stereo not given), the growth inhibition was 5.65% (inactive).
Turning to `CCSc1cccc(C(=O)O)c1`, the growth inhibition was -3.4% (inactive).
For `COc1ccc(C2C(Cl)C(=O)N2NC(=O)c2ccc(NC(C)=O)cc2)cc1` (stereo not given), the growth inhibition was -49.9% (inactive).
For `O=C(COc1ccc(Cl)c(Cl)c1)NCc1cccc(Cl)c1`, the growth inhibition was -1.7% (inactive).
Regarding `c1ccc2c(c1)ncc1cc3c(cc12)[nH]c1ccccc13`, the growth inhibition is 16.6% (inactive).
Consider `NC1(C(=O)O)CCCc2ccccc21` (stereo not given), for which the growth inhibition was -1.1% (inactive).
For the compound `Nc1ncc(Cl)c(NCC2(CO)CC(CCc3ccccc3)C2)n1` (stereo not given), the growth inhibition is -11.6% (inactive).
With `CON(C)c1nc(N)c(C#N)c(C#N)c1C#N`, the growth inhibition is 3.3% (inactive).
For `O=C1OC(=O)C2C1C1c3ccccc3C2(O)c2ccccc21` (stereo not given) the value was 0.2% (inactive); for `c1ccc2c(c1)CCC(C1=NC3CCCCC3N1)=N2` (stereo not given), 1.1% (inactive); for `COC(=O)c1cc2/c(=N/O)c3ccccc3sc2o1`, -2.1% (inactive).
Turning to `O=C(O)C/C=C/CC(=O)O`, the growth inhibition was -2.7% (inactive).
With `CNC(=O)N(CC1CCCCC1)c1nc2c(=O)n(C)c(=O)[nH]c2s1` the figure was -1% (inactive); with `N#Cc1c2nc3ccccc3nc2n2ccccc12`, -18.9% (inactive); with `OC(c1cc(C2CCCCC2)nc2ccccc12)C1CCCCN1` (stereo not given), 8.85% (inactive).
`CCC1(O)CC2CN(CCc3c([nH]c4ccccc34)C(C(=O)OC)(c3cc4c(cc3OC)N(C)C3C(O)(C(=O)NCCSSCCNC(=O)C5(O)C(O)C6(CC)C=CCN7CCC8(c9cc(C%10(C(=O)OC)CC%11CN(CCc%12c%10[nH]c%10ccccc%12%10)CC(O)(CC)C%11)c(OC)cc9N(C)C58)C76)C(O)C5(CC)C=CCN6CCC43C65)C2)C1` (stereo not given): the growth inhibition is 24.9% (inactive).
Consider `COC(=O)C1CCc2c(ccc3cc(OC)ccc23)C1(C)C(=O)OC` (stereo not given), for which the growth inhibition is -7.4% (inactive).
With `O=C(N/N=C\c1ccccn1)Nc1ccc(N=Nc2ccccc2)cc1` the figure was -1.65% (inactive); with `Cc1ccc(Nc2nc(=O)[nH]c(=O)[nH]2)cc1N`, 20.3% (inactive); with `CC1(C)OC2C(=O)O[C@H](CO)C2O1` (stereo not given in full), -2.9% (inactive).
With `COC(Cc1cc(C(O)(c2ccc(C(C)(C)C)cc2)c2cc(CC(OC)(c3cc(C(OC)(c4ccc(C(C)(C)C)cc4)c4ccc(C(C)(C)C)cc4)c(C)cc3C)c3cc(C(OC)(c4ccc(C(C)(C)C)cc4)c4ccc(C(C)(C)C)cc4)c(C)cc3C)c(C)cc2C)c(C)cc1C)(c1cc(C(OC)(c2ccc(C(C)(C)C)cc2)c2ccc(C(C)(C)C)cc2)c(C)cc1C)c1cc(C(OC)(c2ccc(C(C)(C)C)cc2)c2ccc(C(C)(C)C)cc2)c(C)cc1C`, the growth inhibition is 9.05% (inactive).
With `O=C(O)C1CCCCN1O` (stereo not given), the growth inhibition is -15.9% (inactive).
For `COc1ccccc1C=NC12CC3CC(CC(C3)C1)C2` the value was 2.55% (inactive).
Regarding `O=C1c2ccccc2C(=O)N1c1cccc([N+](=O)[O-])c1`, the growth inhibition is 16.4% (inactive).
For the compound `CCOc1ccc(C2OCC(C)O2)cc1OC` (stereo not given), the growth inhibition is 2.3% (inactive).
With `COc1cccc(/C=C\C(=O)c2ccccc(=O)c2O)c1OC` the figure was 36.8% (inactive).
For `Nc1ccccc1OCOCOc1ccccc1N`, the growth inhibition is -7% (inactive).
As to `C/C=C/CNc1ccc(C)cc1`, the growth inhibition was 25.7% (inactive).
For `COC(=O)Nc1nc2ccc(SC)cc2c(=O)[nH]1` the value was 3.2% (inactive).
For `CC(=O)Oc1cc(C(F)(F)F)ccc1C(=O)OC1(C)OC(=O)c2ccc(C(F)(F)F)cc2O1` (stereo not given), the growth inhibition was -21.4% (inactive).
With `c1ccc2n[nH]nc2c1` the figure was 7.3% (inactive); with `COC(=O)C(NC(=O)C(CC(=O)OC(C)(C)C)NC(=O)OC(C)(C)C)C(O)c1ccccc1` (stereo not given), -22.4% (inactive); with `CN(C1CCCCC1)S(=O)(=O)c1ccc(N)cc1`, 12% (inactive).
In the case of `CCN(CC)Cc1cc(Nc2c3ccc([N+](=O)[O-])cc3nc3ccc(OC)cc23)ccc1O`, the growth inhibition was 56% (inactive).
With `O=C(COc1ccc(Cl)cc1)Nc1ccc(S(=O)(=O)O)c2ccccc12` the figure was -12.4% (inactive); with `COc1cc(C(C#N)NNc2nc(C)cc(=O)[nH]2)cc(OC)c1OC` (stereo not given), -31.1% (inactive); with `C#CCN(CCCC)CCCC`, -5.55% (inactive).
On to `N#CSC1C=CS(=O)(=O)C1` (stereo not given), for which the growth inhibition was 19.6% (inactive).
On to `O=C(Nc1ccc(Cl)c(C(F)(F)F)c1)C(=O)c1c(O)c2ccccc2oc1=O`, for which the growth inhibition was -11.7% (inactive).

The record behind these values is PubChem BioAssay (NCI).
